Measured values reported in PubChem BioAssay (NCI).
Several values for one entry are separate records, joined by “and”; a condition that tells them apart may be missing. Equal values may be shown once. About 83,000 compounds went through this panel and 20% of them were active in at least one assay; those are over-represented in the sample as a whole.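 A percent growth of 40 corresponds to 60% growth inhibition; 0 means no net growth; -100 means all cells died. Active threshold: below 10.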 Activity calls are given as the source filed them.

Experiments:
Assay in all cases: NCI-60 one-dose screen, 48 h (100 = growth as untreated, 0 = no growth, -100 = all killed)
Details in all cases: 10 µM unless noted
NCI-H23 lung = tested on: NCI-H23 lung
NCI-H226 lung = tested on: NCI-H226 lung
NCI-H322M lung = tested on: NCI-H322M lung
HOP-62 NSCLC = tested on: HOP-62 NSCLC
NCI-H460 lung = tested on: NCI-H460 lung
HOP-92 NSCLC = tested on: HOP-92 NSCLC
NCI-H522 lung = tested on: NCI-H522 lung
A549/ATCC NSCLC = tested on: A549/ATCC NSCLC
786-0 renal = tested on: 786-0 renal
COLO 205 colon = tested on: COLO 205 colon
DU-145 prostate = tested on: DU-145 prostate
K-562 leukemia = tested on: K-562 leukemia
MALME-3M melanoma = tested on: MALME-3M melanoma
MDA-MB-231 breast = tested on: MDA-MB-231 breast
RXF 393 renal = tested on: RXF 393 renal
SF-268 CNS = tested on: SF-268 CNS
SF-295 CNS = tested on: SF-295 CNS
SF-539 CNS = tested on: SF-539 CNS
UACC-257 melanoma = tested on: UACC-257 melanoma
M14 melanoma = tested on: M14 melanoma

Measured: growth

COc1ccc2[nH]cc(-c3cc4nc(-c5cn(C)c6ncccc56)cc(N)n4n3)c2c1
inactive: NCI-H23 lung 13.9% | NCI-H226 lung 92.6% | NCI-H322M lung 37.1% | HOP-62 NSCLC 19.8% | SF-268 CNS 32.8% | UACC-257 melanoma 72.7%
active: NCI-H460 lung -58.3% | HOP-92 NSCLC -45.7% | NCI-H522 lung -58.7% | A549/ATCC NSCLC -25.9% | 786-0 renal -90.3% | COLO 205 colon -49.9% | DU-145 prostate 9.07% | K-562 leukemia -31.7% | MALME-3M melanoma -60.6% | MDA-MB-231 breast -58.4% | RXF 393 renal -62.3% | SF-295 CNS -71.4% | SF-539 CNS -93.6% | M14 melanoma -49.5%

O=C(NNC(=O)c1ccc(OCc2nc3ccc(Cl)cc3[nH]2)cc1)Nc1ccc(Cl)c(C(F)(F)F)c1
active: HOP-92 NSCLC -1.57%
inactive: NCI-H23 lung 35.9% | NCI-H226 lung 64.1% | NCI-H322M lung 43.6% | HOP-62 NSCLC 68.4% | NCI-H460 lung 38.1% | NCI-H522 lung 49% | A549/ATCC NSCLC 57.1% | 786-0 renal 70.1% | COLO 205 colon 85.6% | DU-145 prostate 65.7% | K-562 leukemia 39.1% | MALME-3M melanoma 45.7% | MDA-MB-231 breast 17.4% | RXF 393 renal 67.3% | SF-268 CNS 78.2% | SF-295 CNS 84.9% | SF-539 CNS 39.3% | UACC-257 melanoma 73% | M14 melanoma 79.2%

N#Cc1c(NC(=O)N2CCOCC2)n(-c2ccc(OC(F)(F)F)cc2)c2cc(F)ccc12
active: K-562 leukemia 8.91%
inactive: NCI-H23 lung 90.7% | NCI-H226 lung 87.3% | NCI-H322M lung 108% | HOP-62 NSCLC 106% | NCI-H460 lung 94.5% | HOP-92 NSCLC 102% | NCI-H522 lung 78.8% | A549/ATCC NSCLC 86.3% | 786-0 renal 112% | COLO 205 colon 108% | DU-145 prostate 100% | MALME-3M melanoma 94.5% | MDA-MB-231 breast 73.7% | RXF 393 renal 95.2% | SF-268 CNS 114% | SF-295 CNS 87.7% | SF-539 CNS 87.7% | UACC-257 melanoma 102% | M14 melanoma 96.7%

COc1ccc2[nH]cc(-c3cc(N)n4nc(-c5c[nH]c6ccccc56)cc4n3)c2c1
inactive: NCI-H226 lung 74.5% | NCI-H322M lung 18.3% | DU-145 prostate 42.6% | SF-268 CNS 80.4%
active: NCI-H23 lung -12.1% | HOP-62 NSCLC -45.2% | NCI-H460 lung -22.8% | HOP-92 NSCLC -1.68% | NCI-H522 lung -65.3% | A549/ATCC NSCLC 1.46% | 786-0 renal -88.3% | COLO 205 colon -82.5% | K-562 leukemia 3.51% | MALME-3M melanoma -93.4% | MDA-MB-231 breast -69.9% | RXF 393 renal -72.2% | SF-295 CNS -75.9% | SF-539 CNS -95.2% | UACC-257 melanoma -92.3% | M14 melanoma -58.6%

N#Cc1cc(-c2ccnc(Nc3ccc(N4CCN(C5COC5)CC4)cc3)n2)ccc1N1CCCC1
active: RXF 393 renal 9.2%
inactive: NCI-H23 lung 82.9% | NCI-H226 lung 71% | NCI-H322M lung 63.9% | HOP-62 NSCLC 64.3% | NCI-H460 lung 49.9% | HOP-92 NSCLC 52.5% | NCI-H522 lung 65.6% | A549/ATCC NSCLC 67.3% | 786-0 renal 16.9% | COLO 205 colon 86.1% | DU-145 prostate 51% | K-562 leukemia 42.5% | MALME-3M melanoma 104% | MDA-MB-231 breast 65% | SF-268 CNS 50.2% | SF-295 CNS 85.6% | SF-539 CNS 46.5% | UACC-257 melanoma 74.4% | M14 melanoma 71.9%

O=C1C=CC(=CC=C2N(Cc3ccc4ccccc4c3)c3ccccc3N2Cc2ccc3ccccc3c2)C=C1
5.96% (active) and 26.9% (inactive): NCI-H23 lung
-0.845% (active) and 20.9% (inactive): UACC-257 melanoma
inactive: NCI-H226 lung 47.1% and 48% | NCI-H322M lung 49.3% and 59.1% | HOP-62 NSCLC 37.3% and 45.3% | NCI-H460 lung 15.7% and 10.4% | A549/ATCC NSCLC 30.5% and 46.4% | 786-0 renal 51.2% and 69.2% | DU-145 prostate 43.2% and 32.7% | RXF 393 renal 31.6% and 30.9% | SF-268 CNS 67.5% and 56.8% | SF-295 CNS 39.3% and 58.2% | SF-539 CNS 15.5% and 16.9% | M14 melanoma 20.8% and 29.8%
13.5% (inactive) and 6.33% (active): K-562 leukemia
-12.5% (active) and 17.7% (inactive): NCI-H522 lung
active: HOP-92 NSCLC 3.18% and -22.2% | COLO 205 colon -29.1% and 0.579% | MALME-3M melanoma 4.02% and 3.15% | MDA-MB-231 breast -40.7% and -24.6%

Fc1ccc(F)c(CNc2nc(SCCN3CCOCC3)nc3c2cnn3CC(Cl)c2ccc(Br)cc2)c1 (stereo not given)
inactive: NCI-H23 lung 40.3% | NCI-H226 lung 16.2% | NCI-H322M lung 75.2% | HOP-62 NSCLC 47.8% | HOP-92 NSCLC 20.1% | NCI-H522 lung 37.6% | A549/ATCC NSCLC 20.9% | 786-0 renal 17.7% | DU-145 prostate 43.3% | K-562 leukemia 10.6% | SF-268 CNS 30.1% | SF-539 CNS 17.9% | M14 melanoma 18.1%
active: NCI-H460 lung 6.7% | COLO 205 colon -57% | MALME-3M melanoma -30% | MDA-MB-231 breast 6.86% | RXF 393 renal -4.06% | SF-295 CNS 5.06% | UACC-257 melanoma 6.07%

O=C1CC(c2ccc(I)cc2)OC2C=Cc3ccccc3C12 (stereo not given)
inactive: NCI-H23 lung 98.2% | NCI-H226 lung 90.7% | NCI-H322M lung 103% | HOP-62 NSCLC 98.7% | NCI-H460 lung 108% | HOP-92 NSCLC 101% | NCI-H522 lung 86.9% | A549/ATCC NSCLC 102% | 786-0 renal 99.2% | COLO 205 colon 118% | DU-145 prostate 106% | K-562 leukemia 102% | MALME-3M melanoma 94.3% | MDA-MB-231 breast 97.6% | RXF 393 renal 107% | SF-268 CNS 114% | SF-295 CNS 99.9% | SF-539 CNS 106% | UACC-257 melanoma 113% | M14 melanoma 108%

COc1cc(CNC(=O)C[C@H](C)CCC=C(C)C)ccc1OCc1cn(-c2ccc(Cl)c(Cl)c2)nn1
inactive: NCI-H23 lung 68.5% | NCI-H226 lung 50.5% | NCI-H322M lung 82.5% | HOP-62 NSCLC 95.7% | NCI-H460 lung 45.5% | HOP-92 NSCLC 51.6% | NCI-H522 lung 61.5% | A549/ATCC NSCLC 46.5% | 786-0 renal 80.4% | COLO 205 colon 53.6% | DU-145 prostate 76.8% | K-562 leukemia 51.9% | MALME-3M melanoma 77.4% | MDA-MB-231 breast 75.7% | RXF 393 renal 74.8% | SF-268 CNS 58.4% | SF-295 CNS 80.5% | UACC-257 melanoma 91% | M14 melanoma 89%
active: SF-539 CNS 5.3%

COc1cc(C2CC(c3ccc(C(F)(F)F)cc3)=Nc3c(N)nc(N)nc3N2)ccc1Oc1nc(Nc2ccc(F)cc2)nc(N(C)C)n1 (stereo not given)
inactive: NCI-H23 lung 82.2% | NCI-H226 lung 58.6% | NCI-H322M lung 90.8% | HOP-62 NSCLC 81.2% | NCI-H460 lung 13% | HOP-92 NSCLC 33.3% | NCI-H522 lung 30% | A549/ATCC NSCLC 45.9% | 786-0 renal 39.1% | COLO 205 colon 39% | DU-145 prostate 59.9% | MALME-3M melanoma 65.3% | MDA-MB-231 breast 29.5% | SF-268 CNS 53.3% | SF-295 CNS 36.6% | SF-539 CNS 51.4% | UACC-257 melanoma 50.3% | M14 melanoma 28.2%
active: K-562 leukemia 7.52% | RXF 393 renal 3.99%

CCC(=O)c1cc(C(=O)OC)c2ccc3c4ccccc4ccc3n12
inactive: NCI-H23 lung 85.2% | NCI-H226 lung 50.4% | NCI-H322M lung 93.5% | HOP-62 NSCLC 65.4% | NCI-H460 lung 26.1% | HOP-92 NSCLC 88.7% | NCI-H522 lung 102% | A549/ATCC NSCLC 67.9% | 786-0 renal 66.8% | COLO 205 colon 80.5% | DU-145 prostate 93.5% | K-562 leukemia 91.5% | MALME-3M melanoma 71.9% | MDA-MB-231 breast 69.9% | RXF 393 renal 82.1% | SF-268 CNS 89.3% | SF-295 CNS 77.6% | SF-539 CNS 88.2% | UACC-257 melanoma 99.7% | M14 melanoma 105%

CCCCNC(=S)Nc1ccc(OCc2nc3ccc(Cl)cc3[nH]2)cc1
inactive: NCI-H23 lung 29.3% | NCI-H226 lung 58.4% | NCI-H322M lung 57% | HOP-62 NSCLC 49.5% | NCI-H460 lung 15.6% | A549/ATCC NSCLC 52.7% | 786-0 renal 31.3% | COLO 205 colon 24.9% | DU-145 prostate 26.3% | K-562 leukemia 11.1% | MALME-3M melanoma 41.2% | MDA-MB-231 breast 10.5% | SF-268 CNS 48.3% | SF-295 CNS 67.6% | SF-539 CNS 28.4% | UACC-257 melanoma 56.9% | M14 melanoma 39.1%
active: HOP-92 NSCLC -0.247% | NCI-H522 lung -57.5% | RXF 393 renal -1.67%

COc1ccc2[nH]c(=O)c(CSc3ccccc3Nc3nccc(-c4ccc(C(F)(F)F)cc4)n3)cc2c1
active: NCI-H522 lung 0.553% | 786-0 renal -4.97% | RXF 393 renal -41.2% | SF-295 CNS 5.31% | SF-539 CNS 0.901%
inactive: NCI-H23 lung 30.7% | NCI-H226 lung 18.7% | NCI-H322M lung 67.4% | HOP-62 NSCLC 53.6% | NCI-H460 lung 17.4% | HOP-92 NSCLC 26.7% | A549/ATCC NSCLC 18.5% | COLO 205 colon 27.8% | DU-145 prostate 27.3% | K-562 leukemia 19.5% | MALME-3M melanoma 47.4% | MDA-MB-231 breast 31.6% | SF-268 CNS 19.5% | UACC-257 melanoma 50.3% | M14 melanoma 52.3%

COc1ccc2[nH]c(O)c(N=Nc3nc(-c4ccc(Cl)cc4)cs3)c2c1
active: NCI-H23 lung -33.7% | NCI-H226 lung -54.3% | HOP-62 NSCLC -26.6% | NCI-H460 lung -31.4% | HOP-92 NSCLC -38.8% | NCI-H522 lung -26.4% | A549/ATCC NSCLC -60.8% | 786-0 renal -86.6% | COLO 205 colon -76.9% | DU-145 prostate 4.95% | MALME-3M melanoma -63.5% | RXF 393 renal -90% | SF-268 CNS -9.32% | SF-295 CNS -46% | SF-539 CNS -60.5% | UACC-257 melanoma 9.82% | M14 melanoma -9.9%
inactive: NCI-H322M lung 12.8% | K-562 leukemia 12.1% | MDA-MB-231 breast 17.6%
